Reference: the supplement of paper PMC8728848
Shown is part of a subset that was picked to be rich in the strongest signals.

Tests used:
Assay in all cases: glycan array binding signal (z-score within array); higher = stronger binding
Conditions in all cases: glycan notation: IUPAC condensed, linker removed
[1] = target: Fuc(a1-2)Gal(b1-3)[Fuc(a1-4)]GlcNAc
In short: (§1)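 Glycan array data were curated from 3228 arrays in the Consortium for Functional Glycomics database and kept only where the protein sequence was available. Glycan names were converted to IUPAC-condensed notation, and columns mapping to the same glycan were averaged. The binding signal is a within-array Z-score, averaged across arrays of the same protein sequence at different concentrations or buffers and across linkers. Negative Z-scores can be read as non-binding.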

Fuc(a1-2)GlcNAc = target: Fuc(a1-2)GlcNAc
In short: as §1

[2] = target: Fuc(a1-2)[GalNAc(a1-3)]Gal(b1-3)GlcNAc
In short: as §1

[3] = target: Gal(b1-3)GalNAc(b1-4)Gal(b1-4)Glc
In short: as §1

[4] = target: Gal(b1-3)GlcNAc(b1-3)Gal(b1-4)Glc
In short: as §1

[5] = target: Gal(b1-3)[Fuc(a1-4)]GlcNAc(b1-3)Gal(b1-4)[Fuc(a1-3)]GlcNAc
In short: as §1

[6] = target: Gal(b1-4)GlcNAc(b1-3)Gal(b1-4)GlcNAc(b1-3)Gal(b1-4)GlcNAc
In short: as §1

Gal3S6S(b1-4)GlcNAc6S = target: Gal3S6S(b1-4)GlcNAc6S
In short: as §1

GalNAc(a1-3)GalNAc = target: GalNAc(a1-3)GalNAc
In short: as §1

[7] = target: GlcNAc(b1-3)Gal(b1-4)GlcNAc
In short: as §1

GlcNAc(b1-3)Man = target: GlcNAc(b1-3)Man
In short: as §1

[8] = target: GlcNAc(b1-3)[GlcNAc(b1-6)]GalNAc
In short: as §1

[9] = target: Man(a1-2)Man(a1-3)[Man(a1-2)Man(a1-6)]Man(a1-6)[Man(a1-2)Man(a1-2)Man(a1-3)]Man(b1-4)GlcNAc(b1-4)GlcNAc
In short: as §1

[10] = target: Man(a1-2)Man(a1-6)[Man(a1-3)]Man(a1-6)[Man(a1-2)Man(a1-2)Man(a1-3)]Man
In short: as §1

[11] = target: Man(a1-3)[Man(a1-6)]Man(a1-6)[Man(a1-2)Man(a1-3)]Man(b1-4)GlcNAc(b1-4)GlcNAc
In short: as §1

[12] = target: Man(a1-3)[Man(a1-6)]Man(a1-6)[Man(a1-3)]Man(b1-4)GlcNAc(b1-4)GlcNAc
In short: as §1

[13] = target: Neu5Ac(a2-3)Gal(b1-3)GalNAc(b1-3)Gal(a1-4)Gal(b1-4)Glc
In short: as §1

[14] = target: Neu5Ac(a2-3)Gal(b1-3)GlcNAc6S
In short: as §1

[15] = target: Neu5Ac(a2-3)Gal(b1-3)[Neu5Ac(a2-3)Gal(b1-4)]GlcNAc
In short: as §1

[16] = target: Neu5Ac(a2-3)Gal(b1-4)[Fuc(a1-3)]GlcNAc(b1-3)Gal(b1-4)GlcNAc
In short: as §1

[17] = target: Neu5Ac(a2-3)Gal(b1-4)[Fuc(a1-3)]GlcNAc(b1-3)Gal(b1-4)[Fuc(a1-3)]GlcNAc(b1-3)Gal(b1-4)[Fuc(a1-3)]GlcNAc
In short: as §1

[18] = target: Neu5Ac(a2-3)Gal(b1-4)[Fuc(a1-3)]GlcNAc(b1-6)[Gal(b1-3)]GalNAc
In short: as §1

[19] = target: Neu5Ac(a2-3)Gal6S(b1-4)[Fuc(a1-3)]GlcNAc
In short: as §1

[20] = target: Neu5Ac(a2-3)GalNAc(b1-4)GlcNAc
In short: as §1

[21] = target: Neu5Ac(a2-6)Gal(b1-4)GlcNAc(b1-3)Gal(b1-4)[Fuc(a1-3)]GlcNAc(b1-3)Gal(b1-4)[Fuc(a1-3)]GlcNAc
In short: as §1

[22] = target: Neu5Ac(a2-8)Neu5Ac(a2-8)Neu5Ac(a2-3)Gal(b1-4)Glc
In short: as §1

[23] = target: Neu5Ac(a2-8)Neu5Ac(a2-8)Neu5Ac(a2-3)[GalNAc(b1-4)]Gal(b1-4)Glc
In short: as §1

[24] = target: Neu5Gc(a2-3)Gal(b1-4)GlcNAc
In short: as §1

[25] = target: Neu5Gc(a2-6)Gal(b1-4)GlcNAc
In short: as §1

Row | Binder | glycan array binding signal (z-score) [1] | glycan array binding signal (z-score) (Fuc(a1-2)GlcNAc) | glycan array binding signal (z-score) [2] | glycan array binding signal (z-score) [3] | glycan array binding signal (z-score) [4] | glycan array binding signal (z-score) [5] | glycan array binding signal (z-score) [6] | glycan array binding signal (z-score) (Gal3S6S(b1-4)GlcNAc6S) | glycan array binding signal (z-score) (GalNAc(a1-3)GalNAc) | glycan array binding signal (z-score) [7] | glycan array binding signal (z-score) (GlcNAc(b1-3)Man) | glycan array binding signal (z-score) [8] | glycan array binding signal (z-score) [9] | glycan array binding signal (z-score) [10] | glycan array binding signal (z-score) [11] | glycan array binding signal (z-score) [12] | glycan array binding signal (z-score) [13] | glycan array binding signal (z-score) [14] | glycan array binding signal (z-score) [15] | glycan array binding signal (z-score) [16] | glycan array binding signal (z-score) [17] | glycan array binding signal (z-score) [18] | glycan array binding signal (z-score) [19] | glycan array binding signal (z-score) [20] | glycan array binding signal (z-score) [21] | glycan array binding signal (z-score) [22] | glycan array binding signal (z-score) [23] | glycan array binding signal (z-score) [24] | glycan array binding signal (z-score) [25]
1 | CD83 (Homo sapiens) (protein) MSRGLQLLLLSCAYSLAPATPEVKVACSEDVDLPCTAPWDPQVPYTVSWVKLLEGGEERMETPQEDHLRGQHYHQKGQNGSFDAPNERPYSLKIRNTTSCNSGTYRCTLQDPDGQRNLSGKVILRVTGCPAQRKEETFKKYRAETSEQKLISEEDLSRGSDDDDKAEPRGP | -0.388 | -0.045 | -0.222 | -0.09 | -0.32 | -0.243 | -0.142 | -0.129 | -0.329 | -0.162 | -0.188 | -0.453 | 2.96 | -0.272 | 11.7 | 0.723 | 0.647 | 8.93 | -0.458 | 0.381 | -0.243 | -0.12 | -0.131 | -0.291 | 0.014 | 3.7 | 2.88 |  | 
2 | SCA (Schizophyllum commune) (protein) MGIDQGVYLITNAGSGTAATLKDGYVKGWERIKGKEQLNQLWFVKSVKTSASDPGYAAFNLATNKVLDLEKGLADRGTPILGWDYHEGDNQHWVIKKQADGKYYKIQSVKTQTFVDLNNGGKDNGTKIQGWVGSWDETNSHQRWVFNQFSATGSRIKSILDTHPKIHGKVIVEWPDRIYFTPDQYIFEAIWAKTGLADIKPRDPLFQSEAYEKVFKGWVVSRAQEIIKVDGFDILVGSLSLVEKSTQKIKVLDVSVRTSDDKSPDLSQIVFFDPESGRTLVDIPEGYEVNSVII |  |  |  |  |  |  |  |  |  |  |  |  |  |  |  |  |  |  |  |  |  |  |  |  |  |  |  | -0.161 | -0.162
